PubChem BioAssay (EPA / NIEHS)
Several values for one entry are separate records, joined by “and”; a condition that tells them apart may be missing. Identical values can stand only once. Where a structure was tested more than once in an assay, its records may differ in their call. Activity calls are given as the source filed them. Rule for the calls: active = hit-call score of the fitted dose curve at least 0.9, where 1 is the maximum; inactive = score below 0.9.

Key:
[1] = read-out: Interleukin 6 (IL6), IL6 (gene 3569); assay: BSK_BT_xIL6: BioMAP Diversity Plus: BT Assay for Interleukin 6 (IL6) Biomarker Activity (AID 2284228); conditions: primary human B cells with PBMC
In short: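 Human B cell/PBMC co-culture; secreted IL-6 quantified by Luminex xMAP 24 h after chemical dosing, fitted relative to DMSO. Parallel PBMC viability by Alamar Blue after 1 h pretreatment, 20 ng/mL SEB and TSST-1, 90 h incubation.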

[2] = read-out: Interleukin 17A (IL17A), IL17A (gene 3605); assay: BSK_BT_xIL17A: BioMAP Diversity Plus: BT Assay for Interleukin 17A (IL17A) Biomarker Activity (AID 2284229); conditions: primary human B cells with PBMC
In short: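 Co-culture of human B cells and PBMC, dosed for 24 h in 96-well format. Secreted IL-17A measured with Luminex xMAP; gain-direction fitting against DMSO as baseline.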

[3] = read-out: Tumor necrosis factor (Homo sapiens) (UniProt P01375); assay: BSK_BT_xTNFa: BioMAP Diversity Plus: BT Assay for Tumor necrosis factor alpha (TNF-alpha) Biomarker Activity (AID 2284230); conditions: primary human B cells with PBMC
In short: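 B cells with PBMC in co-culture, dosed and sampled at 24 h; secreted TNF-alpha measured by Luminex xMAP bead assay. Activity fitted in the gain direction against DMSO as negative control and baseline.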

[4] = read-out: Vascular cell adhesion molecule 1 (VCAM1), VCAM1 (gene 7412); assay: BSK_MyoF_VCAM1: BioMAP Diversity Plus: MyoF Assay for Vascular cell adhesion molecule 1 (VCAM1) Biomarker Activity (AID 2284231); conditions: primary human lung fibroblasts
In short: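 Primary human lung fibroblasts (BioMAP MyoF system) dosed with chemical, VCAM-1 measured by ELISA 24 hours later. Fitted in the positive direction against DMSO; parallel SRB staining assessed cytotoxicity.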

[5] = read-out: Collagen I, COL1A1 (gene 1277); assay: BSK_MyoF_CollagenI: BioMAP Diversity Plus: MyoF Assay for Collagen I Biomarker Activity (AID 2284238); conditions: primary human lung fibroblasts
In short: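 Primary human lung fibroblasts (MyoF system) treated 24 h; Collagen I quantified by ELISA and fitted in positive direction against DMSO. Parallel SRB total-protein staining assessed overt cytotoxicity.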

[6] = read-out: Collagen III, COL3A1 (gene 1281); assay: BSK_MyoF_CollagenIII: BioMAP Diversity Plus: MyoF Assay for Collagen III Biomarker Activity (AID 2284239); conditions: primary human lung fibroblasts
In short: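 Primary human lung fibroblasts (BioMAP MyoF system) exposed 24 h. Collagen III measured by ELISA; positive-direction fit relative to DMSO.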

[7] = read-out: Interleukin 17F (IL17F), IL17F (gene 112744); assay: BSK_BT_xIL17F: BioMAP Diversity Plus: BT Assay for Interleukin 17F (IL17F) Biomarker Activity (AID 2284243); conditions: primary human B cells with PBMC
In short: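 Human PBMC co-cultured with B cells, compound exposure 24 h; secreted IL-17F quantified by Luminex xMAP, referenced to DMSO control. PBMC viability measured in parallel by Alamar Blue reduction.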

[8] = read-out: Actin alpha 1 (ACTA1), ACTA1 (gene 58); assay: BSK_MyoF_ACTA1: BioMAP Diversity Plus: MyoF Assay for Actin alpha 1 (ACTA1) Biomarker Activity (AID 2284244); conditions: primary human lung fibroblasts
In short: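 Human lung fibroblasts (MyoF system) dosed with test chemical for 24 h; α-SMA measured by ELISA. Gain of signal fitted relative to DMSO negative control as baseline.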

[9] = read-out: Interleukin 2 (IL2), IL2 (gene 3558); assay: BSK_BT_xIL2: BioMAP Diversity Plus: BT Assay for Interleukin 2 (IL2) Biomarker Activity (AID 2284245); conditions: primary human B cells with PBMC
In short: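 Human B cells co-cultured with PBMC, exposed to test chemical for 24 h. Secreted IL-2 quantified by Luminex xMAP bead immunoassay; activity fitted in the positive direction relative to DMSO vehicle baseline.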

[10] = read-out: Basic fibroblast growth factor (bFGF), FGF2 (gene 2247); assay: BSK_MyoF_bFGF: BioMAP Diversity Plus: MyoF Assay for Basic fibroblast growth factor (bFGF) Biomarker Activity (AID 2284246); conditions: primary human lung fibroblasts
In short: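 Human lung fibroblasts were dosed with chemicals and bFGF was quantified by ELISA 24 h later. Activity was fitted in the gain-of-signal direction relative to DMSO as negative control and baseline. Parallel SRB total-protein staining tracked overt cytotoxicity.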

[11] = read-out: Collagen IV, COL4A1 (gene 1282); assay: BSK_MyoF_CollagenIV: BioMAP Diversity Plus: MyoF Assay for Collagen IV Biomarker Activity (AID 2284247); conditions: primary human lung fibroblasts
In short: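 Primary human lung fibroblasts were exposed to test chemicals and sampled 24 h after dosing. Collagen IV levels were measured by ELISA and fitted in the positive direction against DMSO as negative control and baseline.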

[12] = UKN4_HCS_LUHMES_cell_viability: Viability Assessment in the University of Konstanz (UKN) Leist Lab Neurite Outgrowth Assay in human LUHMES cells (UKN4) (AID 2284232)
In short: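 LUHMES cells differentiated 2 days, replated without cAMP/GDNF, then exposed to compounds for 24 h from attachment. Viability read by high-content fluorescence imaging after 30 min live-staining with H-33342 and calcein-AM; bidirectional fit relative to DMSO baseline.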

Measured: AC50

Chain of Tumor necrosis factor (Homo sapiens) (P01375 whole entry, looked up): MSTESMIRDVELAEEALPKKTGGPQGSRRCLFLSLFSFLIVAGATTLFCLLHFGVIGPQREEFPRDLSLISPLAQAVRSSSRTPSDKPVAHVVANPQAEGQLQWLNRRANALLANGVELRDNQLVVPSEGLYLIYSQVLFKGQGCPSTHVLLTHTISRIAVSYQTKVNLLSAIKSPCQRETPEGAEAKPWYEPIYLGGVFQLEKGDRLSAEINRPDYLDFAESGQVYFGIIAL

CCNS(=O)(=O)C(F)(F)C(F)(F)C(F)(F)C(F)(F)C(F)(F)C(F)(F)C(F)(F)C(F)(F)F
inactive: [1] | [2] | [3] | [9]
active: [2] 19.1 µM | [4] 30 µM and 40.3 µM | [5] 50.6 µM and 44.6 µM | [6] 44.1 µM and 45 µM | [7] 21.4 µM and 37.4 µM | [8] 21.5 µM and 30 µM | [10] 46.5 µM and 50.8 µM | [11] 54.7 µM and 7.29 µM

CCC[CH2][Sn]([Cl])([CH2]CCC)[CH2]CCC
active: [12] 0.159 µM
